Bioassay records deposited in PubChem by National Center for Advancing Translational Sciences (NCATS).
Shown are actives, neighbours in structure and some others; about 4.6% of the full set was active somewhere.
TRHR PAM – allosterically enhances the human TRH receptor | TRHR cells, fluo-8 calcium fluorescence, EC20 TRH enhancement | enhancement, % at 2 µM | 0.66% of 360,000 active | AID 493056; in the data active = enhancement above about 30%
Target sequence (P34981 whole entry, looked up): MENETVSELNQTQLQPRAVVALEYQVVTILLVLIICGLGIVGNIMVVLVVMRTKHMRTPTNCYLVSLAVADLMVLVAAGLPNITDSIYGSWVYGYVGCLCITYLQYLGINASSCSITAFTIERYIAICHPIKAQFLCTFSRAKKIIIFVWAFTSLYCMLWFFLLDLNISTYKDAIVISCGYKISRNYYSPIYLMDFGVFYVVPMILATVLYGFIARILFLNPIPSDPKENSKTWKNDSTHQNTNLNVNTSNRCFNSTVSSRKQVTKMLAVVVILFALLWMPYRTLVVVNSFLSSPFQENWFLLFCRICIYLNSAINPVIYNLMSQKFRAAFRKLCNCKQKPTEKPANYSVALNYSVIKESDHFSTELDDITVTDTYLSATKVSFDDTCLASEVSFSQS
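TRHR-expressing cells loaded with fluo-8 calcium dye were read kinetically (ex 480/em 530) during compound addition, then stimulated with an EC20 of TRH (10 nM final). Enhancement of the Gq-mediated intracellular calcium response was scored.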
D1 agonist – activates the human D1 dopamine receptor | P21728 | HEK293 T-REx D1 cells, calcium flux, agonist mode | activation, % at 2 µM | 1% of 360,000 active
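Tetracycline-induced HEK293 TREx D1 cells, force-coupled to calcium signalling, were dye-loaded with a no-wash calcium kit. Compound was pin-added after a 10 s baseline. Fluorescence was read kinetically at 1 cycle/s for 180 s, with calcium rises flagged as agonism.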
D1 potentiator – human D1 dopamine receptor positive modulation | potentiation, % at 10 µM | 0.036% of 360,000 active | AID 504651 | P21728 | HEK293 TREx D1 cells, calcium flux, dopamine EC20 potentiation; in the data active = potentiation above about 30%
TRHR ag – activates the human TRH receptor | 0.18% of 360,000 active | P34981 | AID 493084 | TRHR cells, calcium flux fluo-8, FDSS agonist mode | activation, % at 2 µM
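Read-out: compound-evoked intracellular calcium rise in TRHR cells, fluo-8 dye, kinetic FDSS fluorescence at 1 s/cycle following a 10-cycle baseline. Cells cultured overnight before dye loading (30 min–1.5 h, RT).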
D1 antag – antagonists of human D1 dopamine receptor | P21728 | HEK293 TREx D1 cells, calcium flux, dopamine EC80; hits give low values | activity change, negative = inhibition, % at 10 µM | 3.2% of 360,000 active; in the data active = activity change below about -30%
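After overnight tetracycline induction at 30 C, force-coupled D1 HEK293 cells took up a no-wash calcium dye at room temperature. Compounds were added and monitored 180 s, and the response to EC80 dopamine was then recorded.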
A number is an active result; 0 = inactive; - = no result shown. Rule as the data show it, unless noted: active = activation above about 30%; inactive = the rest.

SMILES | TRHR PAM | D1 agonist | D1 potentiator | TRHR ag | D1 antag
O=C(c1cccc(S(=O)(=O)N2CCOCC2)c1)N1CCCC(C(F)(F)F)C1 (stereo not given) | 0 | 0 | 0 | 0 | 0
COc1cc(CNCc2cccs2)ccc1OCc1ccccc1 | 0 | 0 | 0 | 0 | 0
COc1ccc(Cn2c(C(=O)O)c(CNCCc3cccs3)c3ccc(C)cc32)cc1 | 0 | 0 | 0 | 0 | 0
CC(C)NS(=O)(=O)c1ccc(NC(=O)C(C)Oc2ccc(C(=O)c3ccccc3)cc2)cc1 (stereo not given) | 0 | 136.0 | 0 | 0 | 0
COc1cc(NC(=O)CSc2ccc3c(c2)OCCO3)cc(OC)c1OC | 0 | 0 | 0 | 0 | -35.9
O=C(CCSc1ccc(F)cc1)Nc1ccc(-n2cnnn2)cc1 | 0 | 0 | 0 | 0 | -40
NC(=O)c1c(NC(=O)c2c(F)cccc2F)sc2c1CCN(Cc1ccccc1)C2 | 0 | 155.1 | 0 | 49.2 | 0
COc1cc(OC)c2c(C)c(CC(=O)N3CCCCC3)c(=O)oc2c1 | 35.4 | 0 | 0 | 0 | 0
Cc1ccc(NC(=S)NC2CC3CCCC(C2)N3Cc2cccs2)cc1 (stereo not given) | 0 | 0 | 0 | 0 | -87
Cc1nc(-c2ccc([S+](=O)([O-])N3CCN([S+](=O)([O-])c4c(F)cccc4F)CC3)s2)cs1 | 0 | 0 | 0 | 0 | 0
COc1ccc(C(=O)NCC(c2ccc(N(C)C)cc2)N2CCc3ccccc32)cc1 (stereo not given) | 0 | 0 | 0 | 0 | 0
COc1cccc2sc(Nc3nnc(-c4ccccc4Cl)o3)nc12 | 0 | 43.0 | 0 | 0 | 0
Cc1cc(C(C)(C)C)ccc1OCCN1CCCC1 | 0 | 0 | 0 | 0 | 0
COc1ccc(OC)c(/C=C/C(=O)N(C)CC(=O)Nc2ccc(C)cc2)c1 | 0 | 0 | 0 | 0 | 0
O=C(COc1ccccc1)NNC(=S)NC(=O)c1ccccc1 | 0 | 0 | 0 | 0 | 0
O=C(O)CCNC(=O)CCCn1nnc2ccccc2c1=O | 0 | 0 | 0 | 0 | -43
COc1ccc(OC(C)C(=O)Nc2cccc(OC)c2)cc1 (stereo not given) | 0 | 0 | 0 | 0 | 0
COc1cccc(CN2CC(C(=O)N(C)Cc3ccnc4ccccc34)CCC2=O)c1 (stereo not given) | 0 | 0 | 0 | 0 | 0
CC(C)c1ccccc1NC(=O)CN1C(=O)c2cccc3cccc1c23 | 0 | 0 | 0 | 0 | 0
COc1ccc(S(=O)(=O)N2CCN(C(=O)Nc3ccccc3OC)CC2)cc1 | 0 | 0 | 0 | 0 | -37.4
CCN(CC)S(=O)(=O)c1ccc2nc(NC(=O)c3ccc(Br)o3)sc2c1 | 0 | 0 | 0 | 0 | 0
O=[N+]([O-])c1ccc(S(=O)(=O)c2ccccc2)nc1 | 0 | 0 | 0 | 0 | -40
COc1cccc(-c2ccc3c(N)c(C(=O)Nc4ccc(Cl)cc4F)sc3n2)c1 | 0 | 0 | 0 | 0 | -31
Cc1ccc(CC(=O)Nc2ccc(F)c([N+](=O)[O-])c2)cc1 | 0 | 0 | 0 | 0 | -43
Oc1ccccc1Nc1nc(NCc2ccco2)c2ccccc2n1 | 0 | 0 | 0 | 0 | 0
SMILES | TRHR PAM | D1 agonist | D1 potentiator | TRHR ag | D1 antag
Cc1cc(C)c(C)c(OCC(=O)O/N=C(\N)c2ccncc2)c1 | 0 | 0 | 0 | 0 | 0
COC(=O)Cn1cccc1C(=O)c1ccccc1 | 0 | 0 | 0 | 0 | 0
CCCCCCCCCCCC(=O)NC(Cc1ccc(OC)c([N+](=O)[O-])c1)C(=O)O (stereo not given) | 0 | 137.1 | 0 | 0 | -48.2
S=C(Nc1ccc2nsnc2c1)NC1CCCCC1 | 0 | 46 | 0 | 0 | 0
CC(C)N=C(NC#N)SCC(=O)NC(C)(C)C | 0 | 0 | 0 | 0 | 0
O=C(CSCc1ccccc1Cl)NN=C1CCCCCC1 | 0 | 0 | 0 | 0 | 0
COCCNC(=O)CCc1c(C)nc2c(c(C)nn2-c2ccc(C)cc2)c1C | 0 | 0 | 0 | 0 | 0
CCOCc1c(C(=O)OCC(=O)Nc2ccccc2C(N)=O)oc2ccccc12 | 0 | 0 | 0 | 0 | 0
